Rv3671c inh: inhibits the M. tuberculosis serine protease Rv3671c. P9WHR9. 320,000 tested, 0.048% active. inhibition, % at 5.96 µM; in the data active = inhibition above about 38%;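 also: extracellular domain of Rv3671c used as enzyme; 0% = enzyme with DMSO and 100% = no enzyme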
FBA Mtb inh: inhibitors of M. tuberculosis fructose-bisphosphate aldolase; purified M. tuberculosis FBA, fluorescence read-out; inhibition, % at 1 µM; 360,000 tested, 2.3% active; P9WQA3;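 also: 0% = vehicle and 100% = reference inhibitor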
RecA splice inh: blocks M. tuberculosis RecA intein splicing | cell-free RecA intein splicing, fluorescence | AID 2221 | inhibition, % (no concentration beside the values) | 290,000 tested, 0.75% active | P9WHJ3; in the data active = inhibition above about 30%;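 also: 0% = vehicle wells and 100% = reference inhibitor control wells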
Target sequence (P9WHJ3 whole entry, looked up, canonical isoform): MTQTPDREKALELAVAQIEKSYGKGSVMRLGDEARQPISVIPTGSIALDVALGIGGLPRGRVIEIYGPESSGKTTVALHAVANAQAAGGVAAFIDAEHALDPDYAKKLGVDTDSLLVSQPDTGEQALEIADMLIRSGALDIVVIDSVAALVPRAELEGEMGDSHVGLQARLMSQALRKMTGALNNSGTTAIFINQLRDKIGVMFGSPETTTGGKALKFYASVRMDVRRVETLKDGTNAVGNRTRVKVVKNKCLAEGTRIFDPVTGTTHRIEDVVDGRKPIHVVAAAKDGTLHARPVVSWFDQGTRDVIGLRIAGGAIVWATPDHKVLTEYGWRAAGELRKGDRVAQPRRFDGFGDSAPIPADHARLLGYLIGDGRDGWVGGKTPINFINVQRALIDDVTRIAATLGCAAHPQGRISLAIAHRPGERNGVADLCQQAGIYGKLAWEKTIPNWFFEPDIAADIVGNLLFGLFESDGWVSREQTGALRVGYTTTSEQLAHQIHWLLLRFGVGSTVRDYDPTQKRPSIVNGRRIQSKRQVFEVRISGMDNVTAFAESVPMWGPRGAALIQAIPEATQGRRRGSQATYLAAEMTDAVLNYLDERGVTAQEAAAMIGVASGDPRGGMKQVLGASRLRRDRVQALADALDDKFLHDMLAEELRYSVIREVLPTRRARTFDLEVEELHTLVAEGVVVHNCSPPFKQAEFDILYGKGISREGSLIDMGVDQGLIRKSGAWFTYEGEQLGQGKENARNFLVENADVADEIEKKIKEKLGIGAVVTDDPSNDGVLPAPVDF
GDH-TPI counter-1: GDH-TPI coupled enzyme inhibition counter-screen | 360,000 tested, 1.2% active | inhibition, % at 4.8 µM | GDH-TPI coupled enzyme counterscreen, NADH absorbance; in the data active = inhibition above about 30%;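 also: 0% = DMSO wells and 100% = wells lacking the enzyme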
BH1578 lux ind: inducers of Vibrio cholerae quorum light production without autoinducers; V. cholerae BH1578 lux reporter, luminescence, 6 h; activation, % at 18.7 µM; 350,000 tested, 0.16% active; AID 588436; in the data active = activation mostly above about 9.7%, no sharp cut-off
Mtb UGM inh: blocks M. tuberculosis UGM enzyme; purified UGM, fluorescence polarization probe displacement; inhibition, % at 10 µM; 320,000 tested, 0.06% active; in the data active = inhibition above about 10%, passing the limit was not always enough
Mtb FBA confirm: Mtb FBA inhibition, confirmed | 5,600 tested, 78% active | purified M. tuberculosis FBA, fluorescence read-out | shares compounds with FBA Mtb inh | inhibition, % at 1 µM;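 also: 0% = vehicle wells and 100% = reference inhibitor wells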
GDH-TPI counter-2: GDH-TPI inhibition counter-screen for FBA inhibitors; 5,600 tested, 81% active; shares compounds with FBA Mtb inh; GDH-TPI coupled enzyme counterscreen, fluorescence; inhibition, % at 1 µM; in the data active = inhibition above about 10%
* = called active by the depositor; i = inactive; · = not tested or not shown; + = active, no number. Compounds with a hit are over-represented: about 4.1% of the library has one in this group of screens. Rule as the data show it, unless noted: active = inhibition above about 27%; inactive = the rest.

SMILES	Rv3671c inh	FBA Mtb inh	RecA splice inh	GDH-TPI counter-1	BH1578 lux ind	Mtb UGM inh	Mtb FBA confirm	GDH-TPI counter-2
Cc1cc(-c2ccc(S(=O)(=O)NCc3ccc(Cl)cc3)cc2)on1	·	-5	·	9	i	·	·	·
COc1cc2ccc(=O)oc2c(O)c1O	·	5	·	13	0	·	·	·
COCCCNC(=O)/C(C#N)=C/c1c(N2CCN(c3cccc(Cl)c3)CC2)nc2c(C)cccn2c1=O	-7	54*	0	5	-1	1	146*	120*
CCCNC(=O)C1(CC2CC(c3ccccc3)=NO2)CCN(C(=O)c2cc(OCC)c(OCC)c(OCC)c2)CC1 (stereo unspecified)	-6	29*	-1	0	-1	1	169*	128*
COC(CNC(=O)Cc1c(C)nc2c(-c3ccccc3)c(C)nn2c1C)OC	-6	-12	-1	-2	i	-6	·	·
Cn1c(-c2ccc(C#N)cc2)c(C#Cc2ccccc2)c2ccccc21	·	93*	·	4	-1	·	50*	34*
Cc1ccc(S(=O)(=O)/N=C2\C(=O)c3ccccc3C([O-])=C2n2cc[n+](CCC(C)C)c2)cc1	-30	-8	13	-3	-1	1	·	·
CC(C)OC(=O)/C(=C\c1ccc2c(c1)c1ccccc1n2C)NC(=O)c1ccccc1	-32	2	-3	21	i	-2	·	·
CC1=C(C(=O)N2CCOCC2)CC(CC(=O)NCc2cccs2)C(=O)N1Cc1ccc(F)cc1 (stereo unspecified)	·	0	·	0	0	·	·	·
O=C(CCCOC(=O)c1ccc(O)cc1O)c1ccc(F)cc1	-8	-2	0	2	i	3	·	·
CC(C)CNc1oc(-c2ccco2)nc1C#N	1	72*	-1	7	0	-4	97*	80*
O=C(CNc1ccccc1C(=O)O)c1ccccc1	-3	28*	0	2	i	-1	34*	32*
CC(C)Cn1c(N)c(C(=O)NCCN2CCOCC2)c2nc3ccccc3nc21	-2	110*	-371	22	-14	0	77*	73*
c1csc(-c2cnc3ccccc3n2)c1	0	63*	-8	0	·	0	-1	-2
Cc1cc(N2CCN(C)CC2)nc2ccc(NC(=O)CCC(=O)N3CCN(c4ccc([N+](=O)[O-])cc4)CC3)cc12	-6	-5	1	8	0	1	·	·
CS(=O)(=O)Nc1ccc(Oc2ncccn2)cc1	-4	-2	-1	-3	0	-2	·	·
COc1ccc(Cl)cc1C(=O)NNC(=S)NC(=O)c1ccc(F)c(F)c1	0	-1	1	-4	-1	0	·	·
CC(C)C1C(C#N)=C(N)Oc2n[nH]c(-c3ccc4ccccc4c3)c21 (stereo unspecified)	-37	-4	3	10	i	0	·	·
COc1cc(/C=C2/C(=O)N(c3ccc(Br)cc3)N=C2C)cc([N+](=O)[O-])c1O	2	·	17	·	·	1	·	·
COc1ccccc1C(=O)OCC#CCSc1nnc(-c2cccc3ccccc23)o1	-13	6	·	7	0	-2	·	·
CCOC(=O)c1[nH]c2ccc(OC)cc2c1NC(C)=O	3	34*	0	8	i	-1	5	-2
COc1cc(-c2nc(-c3ccccc3)c(-c3cccs3)[nH]2)cc(OC)c1OC	2	46*	-1	18	0	0	1	-5
COc1ccc2[nH]c3c(=O)n4c(nc3c2c1)SCCC4	-12	71*	-1	1	1	0	103*	88*
N#Cc1c(N2CCOCC2)nc(-c2ccco2)c2c1CCCC2	-8	37*	-3	16	i	0	93*	71*
COc1ccc(CCNC(=O)Nc2ccc3c(c2)c(=O)n(C)n3Cc2ccc(Cl)cc2)cc1OC	·	88*	·	-2	0	·	29*	28*
SMILES	Rv3671c inh	FBA Mtb inh	RecA splice inh	GDH-TPI counter-1	BH1578 lux ind	Mtb UGM inh	Mtb FBA confirm	GDH-TPI counter-2
Cc1cc(C)n(-c2nc(NCC(C)O)c3c4c(sc3n2)COC(C)(C)C4)n1 (stereo unspecified)	-7	56*	-2	5	-3	2	75*	64*
Cc1ccc(-c2nc(C#N)c(NCCN3CCCCC3)o2)cc1	2	94*	·	16	i	0	170*	121*
C/C(=N/N=C1/NC(=O)CC(C(=O)O)S1)c1ccccc1 (stereo unspecified)	0	0	0	21	0	0	·	·
C#CCOCCOCCOCCNc1nc(OC)nc(N2CCN(C(=O)[C@H](CCC(=O)O)n3cc(C(N)CO)nn3)CC2)n1 (stereo partly specified)	-6	3	·	-4	-1	-3	·	·
Cc1cccn2c(=O)c(C=NCCO)c(NCc3ccco3)nc12	-6	39*	-1	25	-1	0	+	+
CC(=O)N(c1ccccc1)c1nc(C)cc(C)c1C#N	6	1	1	6	i	-4	·	·
COCCCN1C(=O)C(CC(=O)NCc2ccco2)CC(C(=O)N(C)C)=C1C (stereo unspecified)	·	-1	·	2	-1	·	·	·
CN(C)c1ccc(-c2ccnc3c2CC(C)(C(=O)NCC2CCOCC2)O3)cc1 (stereo unspecified)	·	48*	·	15	i	·	114*	98*
Cc1cc(OCC(=O)N2CCC(C(=O)O)CC2)c2c3c(c(=O)oc2c1)CCCC3	-1	77*	·	6	-1	5	131*	82*
CC(C)Cn1cc(-c2cccc3nccn23)cn1	·	105*	·	4	0	·	0	-2
Cc1c(OCC(=O)NC(Cc2ccc(Cl)cc2)C(=O)O)ccc2c3c(c(=O)oc12)CCCC3 (stereo unspecified)	8	6	4	7	-1	-3	·	·
COc1ccccc1OC(C)C(=O)Nc1ccccc1C(=O)NCc1cccnc1 (stereo unspecified)	-7	1	1	2	0	1	·	·
COc1ccc2c(ccn2S(=O)(=O)c2ccccc2)c1	-7	-5	·	-3	0	2	·	·
Cc1cnc(C(=O)NCc2ccc(F)cc2)cn1	-6	-3	0	5	-3	0	·	·
NC(=O)c1ccccc1NCC(=O)c1ccc(Cl)cc1	4	43*	-1	0	-1	-2	159*	124*
CC(C)(C)c1[nH]nc2c1C(c1cccnc1)C(C#N)=C(N)O2 (stereo unspecified)	-6	0	-2	16	0	-1	·	·
CCCc1cc(=O)oc2cc(C)cc(OC(C)C(=O)NCc3ccccn3)c12 (stereo unspecified)	2	65*	-2	13	0	-2	+	+
COc1ccccc1N1CC(O)=C(c2nc3ccccc3c(=O)[nH]2)C1=N	-9	38*	1	22	i	0	146*	111*

Screening data: PubChem BioAssay, several laboratories
